We go through 40 compounds from PubChem BioAssay (Tox21).

Results filed as inconclusive are left out. Values without a mark were called inactive. The source made the active and inactive calls. The call rests on the fitted dose curve; in most records, active means well fitted activation curve with a large enough effect in the repeat runs; inconclusive means weak or mixed curves; inactive means flat fitted curve, though single readings scatter.
On the % scale 0 is the no-effect control and ±100 the full control effect; potency means the concentration at half of the fitted maximal effect.

A short description of this assay: A CellTox Green Cytotoxicity Assay to monitor cytotoxicity in HepG2 cells - 16 hour (AID 1224876). Further: nearly all actives have a fitted effect of over 45% in size. As to conditions: CellTox Green fluorescence; series mostly up to 76.8 µM; cytotoxicity increase: at the top concentration. The source says:
National Center for Advancing Translational Sciences [NCATS]
NIH Chemical Genomics Center [NCGC]
U.S. Environmental Protection Agency [EPA]
National Institutes of Environmental Health Sciences [NIEHS]
National Toxicology Program [NTP]
Cell-based models are critical for drug discovery. Determining the natural cytotoxic effects resulting from test compounds is an essential research activity. A CellTox Green Cytotoxicity Assay to monitor cytotoxicity in real time of continues cell culture during 40 hours of the compound treatment was used to screen Tox21 10K library compounds in HepG2 cells. CellTox Green Cytotoxicity Assay is a nonlytic, homogeneous, biofluorescent method to measure cytotoxicity in cell culture after experimental manipulation. The assay system uses a proprietary asymmetric cyanine dye that is excluded from viable cells but preferentially stains the dead cell's DNA. […] Viable cells produce no appreciable increases in fluorescence. Therefore, the fluorescence signal produced by the binding interaction with dead cell DNA is proportional to cytotoxicity.
The mixture of HepG2 cell suspension and reagents were dispensed at 600cells/6 ul/well in 1536-well tissue culture treated black solid bottom plates using a Multidrop dispenser. After the assay plates were incubated at a 37 C/5% CO2 incubator for 5 hours, 23 nL of compounds dissolved in DMSO, positive and negative controls was transferred to the assay plate by a pintool work station. The plates were incubated at 37 C for 40 hours. The fluorescence intensity were measured at 0h, 8h, 16h, 24h, 32h and 40h time points using ViewLux plate reader during compound treatment.
For the compound `CCCCCCCCCCCC(=O)OCC(O)CO` (stereo not given), the “cytotoxicity increase” value was -4.72%.
Still for that read-out and setting: for `O=C(NC(Cc1cc(=O)[nH]c2ccccc12)C(=O)O)c1ccc(Cl)cc1` (stereo not given) the value was -0.11% [at 35.3 µM].
For `CC(C)Cc1ccc(CC(=O)O)cc1`, the Potency is 19 µM (active).
As to `O=P(O)(O)Oc1ccccc1`, the “cytotoxicity increase” value is 1.76%.
Regarding `CC(=O)OC(C)C[N+](C)(C)C` (stereo not given), the “cytotoxicity increase” value was -15.7% [at 35.3 µM].
As to `O=C1CC[C@@H](C(=O)O)N1`, the “cytotoxicity increase” value was -3.25% [at 35.3 µM].
Regarding `C[C@@H]1C[C@H]2[C@@H]3CCC4=CC(=O)C=C[C@]4(C)[C@@]3(F)[C@@H](O)C[C@]2(C)[C@@]1(O)C(=O)COP(=O)(O)O`, the “cytotoxicity increase” value is -1.6%.
`CCC(=O)OCc1ccc(OC)cc1`: the “cytotoxicity increase” value was -9.5%.
Still for that read-out and setting: for `CCCCCCCCCCCCCCN(C)C` the value was -1.78% [at 15.8 µM].
On the same count and under the same terms, for `O=C(O)CN1C(=O)c2cccc3cccc(c23)C1=O` the value was -10.3% [at 35.3 µM]; for `CC1CCCC(=O)C1=O` (stereo not given), 31.7%.
On the same count and under the same terms, for `Nc1nc(-c2ccc([N+](=O)[O-])cc2)cs1` the value was 1.41%; for `CCCCC[C@H](O)/C=C/[C@H]1[C@H](O)CC(=O)[C@@H]1C/C=C\CCCC(=O)O`, 10.3% [at 35.3 µM].
With `Cc1cc(CCC(=O)OCCOCCOCCOC(=O)CCc2cc(C)c(O)c(C(C)(C)C)c2)cc(C(C)(C)C)c1O`, the “cytotoxicity increase” value is -17.6%.
In the case of `CCc1ccc(C)cc1`, the “cytotoxicity increase” value is -7.95%.
Same read-out and setting: the value for `Cc1ccc(S(=O)(=O)NC(=O)NC2CCCCC2)cc1` was -6.34% [at 35.3 µM]; that for `CC(C)(C)NCC(O)COc1cccc2c1C[C@H](O)[C@H](O)C2` (stereo not given in full) was 0.035% [at 35.3 µM].
Same read-out and setting: the value for `CCN(CC)CCOc1ccccc1C(=O)CCc1ccccc1` was -8.9% [at 35.3 µM].
Take `Nc1ccc(S(=O)(=O)NCc2ccccc2)cc1`: the “cytotoxicity increase” value was -8.67% [at 35.3 µM].
In the case of `CC[C@H]1OC(=O)[C@H](C)[C@@H](O[C@H]2C[C@@](C)(OC)[C@@H](O)[C@H](C)O2)[C@H](C)[C@@H](O[C@@H]2O[C@H](C)C[C@H](N(C)C)[C@H]2O)[C@](C)(O)C[C@@H](C)CN(C)[C@H](C)[C@@H](O)[C@]1(C)O`, the “cytotoxicity increase” value was -4.41% [at 35.3 µM].
Same read-out and setting: for `CC/C=C\C/C=C\C/C=C\CCCCCCCC(=O)OCC` the value was -0.242%.
The same measure, in the same setting: for `CC(C)OC(=O)c1ccccc1C(=O)OC(C)C` the value was 3.1%; for `COC(=O)Nc1nc2ccc(C(=O)C3CC3)cc2[nH]1`, -18.5% [at 35.3 µM]; for `C=CC(=O)O`, 1.05% [at 35.3 µM].
Regarding `Cc1ccccc1S(N)(=O)=O`, the “cytotoxicity increase” value is -5.3%.
Still for that read-out and setting: for `O=[N+]([O-])c1ccc2ncccc2c1` the value was 6.5%.
As for `CCC(CO)(CO)CO`, the “cytotoxicity increase” value was 1.56%.
On the same count and under the same terms, the value for `Cc1cn([C@H]2C[C@H](F)[C@@H](CO)O2)c(=O)[nH]c1=O` was 22.7% [at 35.3 µM]; that for `CCC(C)(C)C(=O)O` was -2.39%; that for `O=C1OC[C@H](Cc2cccc(O)c2)[C@H]1Cc1cccc(O)c1` was -4.75% [at 35.3 µM].
Consider `O=c1[nH]c2cc(C(F)(F)F)c(N3CCOCC3)cc2n(CP(=O)(O)O)c1=O`, for which the “cytotoxicity increase” value was -8.63% [at 35.3 µM].
Still for that read-out and setting: for `Cc1cccc(C)c1NC(=O)c1cc(S(N)(=O)=O)c(Cl)cc1O` the value was 0.201% [at 35.3 µM].
The same measure, in the same setting: the value for `O=C(O)/C=C/c1ccc(O)c(O)c1` was 14.4%; that for `CCCCOC(=O)CCCCC(=O)OCCCC` was 2.43%.
For `CCOC(=O)C(C)O` (stereo not given), the “cytotoxicity increase” value was -7.16%.
Same read-out and setting: for `CNC1CCCN(c2c(F)cc3c(=O)c(C(=O)O)cn(C4CC4)c3c2OC)C1` (stereo not given) the value was -6.67% [at 35.3 µM]; for `O=C(O)CNC(=O)c1ccccc1I`, 1.31% [at 35.3 µM]; for `COc1ccc(/C=C/C(=O)c2ccc(OC)cc2OC)cc1`, 4.81% [at 35.3 µM].
Still for that read-out and setting: the value for `CCN(CC)CCOC(=O)C(c1ccccc1)c1ccccc1` was -7.96% [at 35.3 µM]; that for `Cc1cccc2sc(N)nc12` was 1.79%.
